Assay results published in PubChem BioAssay (EPA / NIEHS).
The source made the active and inactive calls. The calls were made as follows: active = hit-call score of the fitted dose curve at least 0.9, where 1 is the maximum; inactive = score below 0.9.

Columns and labels:
[1] = ATG_GRE_CIS: Attagene CIS-FACTORIAL HepG2 Assay for human Glucocorticoid Response Elements (GRE) (AID 2282947); conditions: HepG2 GRE cis-reporter, Attagene multiplex mRNA; actives raise or lower the signal
In short: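 HepG2, transient cis-reporter transfection, 24 h. Reporter mRNA: RT-PCR then CE, fluorescence. Fit both directions vs DMSO.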

[2] = ATG_ISRE_CIS: Attagene CIS-FACTORIAL HepG2 Assay for human Interferon Regulatory Factor 1 (IRF1) binding to an Interferon-Stimulated Response Element (ISRE) (AID 2282948); conditions: HepG2 ISRE cis-reporter (Attagene), mRNA transcription readout; actives raise or lower the signal
In short: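 Read-out: fluorescent RT-PCR products resolved by capillary electrophoresis, reporting endogenous transcription factor activity via ISRE-driven reporter mRNA in transfected HepG2 cells dosed for 24 h; gain or loss fitted relative to DMSO.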

[3] = ATG_M_32_CIS: Attagene CIS-FACTORIAL HepG2 Assay for M32 Transcription Factor (Internal Marker) (AID 2282949); conditions: HepG2 Attagene cis-factorial M32 reporter, mRNA; actives raise or lower the signal;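 also: background control marker of the multiplexed CIS panel rather than a real target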
In short: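 Transient MRTU transfection of HepG2; 24 h compound treatment; TriZol RNA, oligo(dT) RT, reporter PCR, 6-FAM primer extension, HpaI cut, CE. Gain/loss of signal vs DMSO.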

[4] = ATG_M_06_CIS: Attagene CIS-FACTORIAL HepG2 Assay for M06 Transcription Factor (Internal Marker) (AID 2282950); conditions: HepG2 Attagene CIS-FACTORIAL M06 internal marker reporter; actives raise or lower the signal
In short: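 Terse: HepG2, transient MRTU transfection (FuGene 6), 24 h dosing; total RNA, oligo(dT) RT, PCR, FAM label, HpaI cut, capillary electrophoresis; bidirectional fit vs DMSO baseline; background-control endpoint.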

[5] = target: Hypoxia-inducible factor 1-alpha (Homo sapiens) (UniProt Q16665); experiment: ATG_HIF1a_CIS: Attagene CIS-FACTORIAL HepG2 Assay for human Hypoxia Inducible Factor 1 (HIF1A) (AID 2282951); conditions: HepG2 Attagene cis-factorial HIF1a reporter transcription; actives raise or lower the signal
In short: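 After 24 h chemical exposure of reporter-transfected HepG2 cells, reporter cDNA was PCR-amplified, labelled by 6-FAM primer extension (2 min 95 C, 20 s 68 C, 10 min 72 C), HpaI-cut (2 h, 37 C) and analysed by CE.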

[6] = target: Hepatocyte nuclear factor 6 (Homo sapiens) (UniProt Q9UBC0); experiment: ATG_HNF6_CIS: Attagene CIS-FACTORIAL HepG2 Assay for human Hepatocyte Nuclear Factor 6 (HNF6) (AID 2282952); conditions: HepG2 Attagene cis-factorial HNF6 reporter transcription; actives raise or lower the signal
In short: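 Twenty-four-hour chemical treatment of reporter-transfected HepG2 cells precedes RNA isolation, DNase-treated reverse transcription and PCR of reporter sequences. Labelled fragments are sized by capillary electrophoresis and fitted bidirectionally versus DMSO.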

[7] = target: Heat shock factor protein 1 (Homo sapiens) (UniProt Q00613); experiment: ATG_HSE_CIS: Attagene CIS-FACTORIAL HepG2 Assay for human Heat Shock Transcription Factor 1 (HSE) (AID 2282953); conditions: HepG2 HSE cis-reporter, Attagene RNA transcription; actives raise or lower the signal
In short: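 Read-out: fluorescence of reporter-specific RT-PCR fragments separated by capillary electrophoresis. HepG2 carrying transfected cis-element reporter units; 24 h dosing; activity fitted in both directions relative to DMSO baseline.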

[8] = ATG_MRE_CIS: Attagene CIS-FACTORIAL HepG2 Assay for human Metal Responsive Element (MRE) (AID 2282954); conditions: HepG2 MRE cis-reporter transcription, Attagene multiplex; actives raise or lower the signal
In short: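 Readout: capillary electrophoresis of 6-FAM-labelled, HpaI-digested RT-PCR reporter products. System: HepG2 cells carrying transient multiplexed cis reporters, dosed 24 h. Analysis: bidirectional fit, DMSO baseline.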

[9] = target: Paired box protein Pax-6 (Homo sapiens) (UniProt P26367); experiment: ATG_Pax6_CIS: Attagene CIS-FACTORIAL HepG2 Assay for human Paired Box 6 (PAX6) (AID 2282956); conditions: HepG2 CIS-FACTORIAL PAX6 reporter transcription, RNA readout; actives raise or lower the signal
In short: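 Readout: reporter transcript fluorescence after RT-PCR and capillary electrophoresis. Cells: HepG2, transiently transfected with cis-regulated MRTUs. Exposure 24 h. Gain or loss of signal fitted bidirectionally relative to DMSO.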

[10] = ATG_RORE_CIS: Attagene CIS-FACTORIAL HepG2 Assay for human RAR-related Orphan Receptor Element (RORE) (AID 2282959); conditions: HepG2 Attagene cis-factorial RORE reporter, mRNA; actives raise or lower the signal
In short: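 A 24-hour exposure of transfected HepG2 hepatoma cells precedes RNA isolation and reporter RT-PCR. Labeled products are digested with HpaI and resolved by capillary electrophoresis, with gain or loss of signal scored relative to DMSO.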

[11] = ATG_Sox_CIS: Attagene CIS-FACTORIAL HepG2 Assay for human SRY-box transcription factor (SOX) (AID 2282960); conditions: HepG2 Attagene cis-factorial SOX reporter, mRNA; actives raise or lower the signal
In short: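 HepG2, cis reporter units, 24 h exposure. Reporter mRNA: RT-PCR → FAM labelling → HpaI → CE fluorescence. Bidirectional fit vs DMSO.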

[12] = target: Transcription factor Sp1 (Homo sapiens) (UniProt P08047); experiment: ATG_Sp1_CIS: Attagene CIS-FACTORIAL HepG2 Assay for human Specificity Protein 1 (Sp1) (AID 2282961); conditions: HepG2 Sp1 cis-reporter transcription, actives raise or lower the signal
In short: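 Liver-derived HepG2 cells, cis-element reporter library, 24 h treatment; RNA isolated, cDNA amplified with reporter-specific primers, FAM-labeled fragments sized on capillary analyzer. DMSO baseline, bidirectional curve fit.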

[13] = ATG_SREBP_CIS: Attagene CIS-FACTORIAL HepG2 Assay for human Sterol Regulatory Element Binding (SREBP) (AID 2282962); conditions: HepG2 Attagene cis-factorial SREBP reporter, mRNA; actives raise or lower the signal
In short: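 Readout: fluorescent reporter-transcript peaks resolved by capillary electrophoresis after RT-PCR. Cells were human HepG2 carrying transfected cis-promoter reporter constructs, dosed for 24 h. Gain or loss of signal was fitted against DMSO controls.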

[14] = target: Signal transducer and activator of transcription 3 (Homo sapiens) (UniProt P40763); experiment: ATG_STAT3_CIS: Attagene CIS-FACTORIAL HepG2 Assay for human Signal Transducer and Activator of Transcription 3 (STAT3) (AID 2282963); conditions: HepG2, Attagene cis-factorial STAT3 reporter transcription; actives raise or lower the signal
In short: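 Uses human liver HepG2 transiently carrying cis-regulated reporter transcription units. Following 24 h dosing, reporter mRNA induction was detected by RT-PCR and capillary electrophoresis, analysed bidirectionally versus DMSO.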

[15] = ATG_TA_CIS: Attagene CIS-FACTORIAL HepG2 Assay for human TA Basal Promoter (AID 2282964); conditions: HepG2 Attagene CIS-factorial TA basal promoter reporter; actives raise or lower the signal
In short: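 Transfected HepG2, 24 h compound exposure; RNA → RT-PCR → FAM primer extension → HpaI cut → CE fluorescence. Gain/loss-of-signal fitted against DMSO negative control. Background-control readout.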

[16] = ATG_TCF_b_cat_CIS: Attagene CIS-FACTORIAL HepG2 Assay for human T-Cell-Factor with beta-catenin (TCF/b-cat) (AID 2282965); conditions: HepG2 TCF/beta-catenin cis-reporter transcription, actives raise or lower the signal
In short: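 In this cis-format system, transfected HepG2 cells report endogenous transcription factor activity. Readout after 24 h exposure is reporter transcript abundance from RT-PCR and capillary electrophoresis, analysed for gain or loss of signal versus DMSO.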

[17] = ATG_PBREM_CIS: Attagene CIS-FACTORIAL HepG2 Assay for human Phenobarbital-responsive Enhancer Module (PBREM) (AID 2282955); conditions: HepG2 PBREM cis-reporter, Attagene multiplexed transcription; actives raise or lower the signal
In short: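 Measures endogenous factor action on a phenobarbital-responsive enhancer module. HepG2 transiently carrying cis reporters, 24 h treatment, mRNA read-out by RT-PCR plus capillary electrophoresis.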

[18] = ATG_PXRE_CIS: Attagene CIS-FACTORIAL HepG2 Assay for human Pregnane X Receptor Element (PXRE) (AID 2282957); conditions: HepG2 Attagene CIS-FACTORIAL PXRE reporter, mRNA; actives raise or lower the signal
In short: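 Bidirectional activity, baselined to DMSO, derived from reporter mRNA fluorescence (RT-PCR plus capillary electrophoresis) in HepG2 cells bearing cis-promoter reporter units, 24 h exposure.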

[19] = ATG_PPRE_CIS: Attagene CIS-FACTORIAL HepG2 Assay for human Peroxisome Proliferator-activated Response Element (PPRE) (AID 2282958); conditions: HepG2 PPRE cis-element reporter, Attagene transcription factor profiling; actives raise or lower the signal
In short: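 PPRE activity in HepG2: transient cis-reporter transfection, 24 h compound incubation, reporter mRNA by RT-PCR and CE fluorescence; gain/loss fitted against DMSO.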

Measured: AC50

Chain of Transcription factor Sp1 (Homo sapiens) (P08047 whole entry, looked up, the tested form may be a part): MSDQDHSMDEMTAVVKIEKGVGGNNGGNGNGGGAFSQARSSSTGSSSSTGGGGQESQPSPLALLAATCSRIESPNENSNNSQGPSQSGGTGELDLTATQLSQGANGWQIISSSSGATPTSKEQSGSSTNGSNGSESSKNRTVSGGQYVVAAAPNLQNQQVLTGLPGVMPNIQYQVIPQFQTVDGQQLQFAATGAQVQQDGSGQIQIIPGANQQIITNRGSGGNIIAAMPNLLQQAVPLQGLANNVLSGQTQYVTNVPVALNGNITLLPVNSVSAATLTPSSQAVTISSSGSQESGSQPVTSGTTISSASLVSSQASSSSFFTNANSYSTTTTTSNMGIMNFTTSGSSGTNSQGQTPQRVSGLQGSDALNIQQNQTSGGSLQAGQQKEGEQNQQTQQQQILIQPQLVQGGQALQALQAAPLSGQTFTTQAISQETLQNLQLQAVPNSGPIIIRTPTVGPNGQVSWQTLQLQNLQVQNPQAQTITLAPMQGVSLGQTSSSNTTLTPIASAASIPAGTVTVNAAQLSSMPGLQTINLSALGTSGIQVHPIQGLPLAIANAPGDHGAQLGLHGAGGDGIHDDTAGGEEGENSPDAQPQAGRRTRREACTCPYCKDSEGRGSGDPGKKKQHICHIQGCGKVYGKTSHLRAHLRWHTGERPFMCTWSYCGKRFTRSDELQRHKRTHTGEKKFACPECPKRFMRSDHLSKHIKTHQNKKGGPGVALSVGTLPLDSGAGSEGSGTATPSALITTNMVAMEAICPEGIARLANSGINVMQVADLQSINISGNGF
Chain of Hypoxia-inducible factor 1-alpha (Homo sapiens) (Q16665 whole entry, looked up): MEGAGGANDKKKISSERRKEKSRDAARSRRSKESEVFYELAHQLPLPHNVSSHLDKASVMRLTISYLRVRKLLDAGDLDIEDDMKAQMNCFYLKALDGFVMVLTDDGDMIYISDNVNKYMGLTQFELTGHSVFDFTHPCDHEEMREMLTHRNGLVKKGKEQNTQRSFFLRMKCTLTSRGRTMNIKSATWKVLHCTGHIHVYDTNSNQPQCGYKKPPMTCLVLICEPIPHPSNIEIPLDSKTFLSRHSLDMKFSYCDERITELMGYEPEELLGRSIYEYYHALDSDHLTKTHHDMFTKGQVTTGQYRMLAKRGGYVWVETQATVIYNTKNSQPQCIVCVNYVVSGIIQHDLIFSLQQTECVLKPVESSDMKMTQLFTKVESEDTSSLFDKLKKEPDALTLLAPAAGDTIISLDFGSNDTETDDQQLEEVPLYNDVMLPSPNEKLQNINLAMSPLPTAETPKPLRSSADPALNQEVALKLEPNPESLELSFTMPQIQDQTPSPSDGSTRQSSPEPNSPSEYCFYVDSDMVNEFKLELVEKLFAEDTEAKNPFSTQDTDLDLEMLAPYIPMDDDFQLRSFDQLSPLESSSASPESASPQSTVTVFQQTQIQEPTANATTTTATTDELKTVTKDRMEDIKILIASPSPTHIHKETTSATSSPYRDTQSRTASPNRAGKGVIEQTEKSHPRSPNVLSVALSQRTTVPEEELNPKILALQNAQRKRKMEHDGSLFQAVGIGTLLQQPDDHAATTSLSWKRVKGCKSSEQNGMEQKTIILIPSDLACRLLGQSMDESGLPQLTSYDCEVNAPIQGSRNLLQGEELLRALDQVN
Chain of Hepatocyte nuclear factor 6 (Homo sapiens) (Q9UBC0 whole entry, looked up, the tested form may be a part): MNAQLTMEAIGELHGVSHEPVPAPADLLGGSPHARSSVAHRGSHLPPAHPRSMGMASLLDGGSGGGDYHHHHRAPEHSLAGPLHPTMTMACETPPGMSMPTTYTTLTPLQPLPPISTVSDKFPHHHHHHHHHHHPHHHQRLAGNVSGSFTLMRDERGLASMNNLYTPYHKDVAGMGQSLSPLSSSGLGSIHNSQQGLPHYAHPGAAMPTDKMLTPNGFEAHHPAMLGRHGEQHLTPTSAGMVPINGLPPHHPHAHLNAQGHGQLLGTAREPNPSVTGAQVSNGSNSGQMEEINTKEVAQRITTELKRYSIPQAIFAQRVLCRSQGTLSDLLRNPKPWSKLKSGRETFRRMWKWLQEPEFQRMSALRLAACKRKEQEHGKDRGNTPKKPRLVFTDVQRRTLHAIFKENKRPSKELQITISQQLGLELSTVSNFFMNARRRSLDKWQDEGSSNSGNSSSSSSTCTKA
Chain of Paired box protein Pax-6 (Homo sapiens) (P26367 whole entry, looked up): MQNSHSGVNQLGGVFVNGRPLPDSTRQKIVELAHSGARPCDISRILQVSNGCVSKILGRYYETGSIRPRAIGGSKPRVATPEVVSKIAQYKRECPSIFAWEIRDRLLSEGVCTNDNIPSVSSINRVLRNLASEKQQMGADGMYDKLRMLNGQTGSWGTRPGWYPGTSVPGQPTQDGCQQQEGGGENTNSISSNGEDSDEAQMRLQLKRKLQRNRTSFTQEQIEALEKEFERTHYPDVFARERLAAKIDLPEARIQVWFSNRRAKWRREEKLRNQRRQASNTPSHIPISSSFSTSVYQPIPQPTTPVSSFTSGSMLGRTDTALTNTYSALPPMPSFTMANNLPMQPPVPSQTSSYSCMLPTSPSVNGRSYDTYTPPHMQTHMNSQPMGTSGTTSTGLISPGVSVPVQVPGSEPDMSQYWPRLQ
Chain of Heat shock factor protein 1 (Homo sapiens) (Q00613 whole entry, looked up, the tested form may be a part): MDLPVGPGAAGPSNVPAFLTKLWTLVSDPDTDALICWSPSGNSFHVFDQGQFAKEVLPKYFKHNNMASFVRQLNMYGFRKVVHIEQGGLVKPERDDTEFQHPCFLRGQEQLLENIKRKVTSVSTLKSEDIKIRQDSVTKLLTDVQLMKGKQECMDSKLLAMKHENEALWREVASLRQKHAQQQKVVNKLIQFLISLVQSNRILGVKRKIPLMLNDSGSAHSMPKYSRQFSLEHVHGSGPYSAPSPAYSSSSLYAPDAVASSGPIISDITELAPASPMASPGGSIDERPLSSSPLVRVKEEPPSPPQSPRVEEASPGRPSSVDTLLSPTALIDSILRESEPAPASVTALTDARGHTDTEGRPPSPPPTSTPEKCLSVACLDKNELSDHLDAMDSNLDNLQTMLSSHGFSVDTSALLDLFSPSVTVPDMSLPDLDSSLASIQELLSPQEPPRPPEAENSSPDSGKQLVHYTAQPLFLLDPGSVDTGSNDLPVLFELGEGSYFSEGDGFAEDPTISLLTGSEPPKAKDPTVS
Chain of Signal transducer and activator of transcription 3 (Homo sapiens) (P40763 whole entry, looked up): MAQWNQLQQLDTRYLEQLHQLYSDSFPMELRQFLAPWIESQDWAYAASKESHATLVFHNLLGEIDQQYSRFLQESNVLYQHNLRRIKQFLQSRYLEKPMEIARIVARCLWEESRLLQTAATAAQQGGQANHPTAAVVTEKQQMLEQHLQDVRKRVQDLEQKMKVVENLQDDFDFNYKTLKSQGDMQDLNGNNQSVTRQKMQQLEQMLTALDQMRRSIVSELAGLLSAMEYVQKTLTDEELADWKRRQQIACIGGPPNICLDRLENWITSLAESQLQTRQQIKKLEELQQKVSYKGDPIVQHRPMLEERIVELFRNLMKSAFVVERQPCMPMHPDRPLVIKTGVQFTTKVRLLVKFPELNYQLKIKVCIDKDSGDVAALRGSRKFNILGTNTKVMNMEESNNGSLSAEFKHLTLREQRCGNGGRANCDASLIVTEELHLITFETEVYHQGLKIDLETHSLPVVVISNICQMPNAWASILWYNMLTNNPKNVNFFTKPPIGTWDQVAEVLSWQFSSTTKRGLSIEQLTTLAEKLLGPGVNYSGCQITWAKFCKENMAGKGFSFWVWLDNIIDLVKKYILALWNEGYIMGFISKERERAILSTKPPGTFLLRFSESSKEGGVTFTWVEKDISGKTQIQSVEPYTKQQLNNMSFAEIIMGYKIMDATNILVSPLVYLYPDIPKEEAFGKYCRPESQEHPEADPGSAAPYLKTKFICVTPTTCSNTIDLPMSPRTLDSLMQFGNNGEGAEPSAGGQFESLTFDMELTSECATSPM

CCCC(C)=O
not listed: [17] | [18] | [19]
inactive: all other assays above

Cc1ccc(C)o1
not listed: [7]
inactive: all other assays above

CC1=CC[C@@]23C[C@@H]1C(C)(C)[C@@H]2CC[C@H]3C
active: [18] 5.2 µM
not listed: [10] | [19]
inactive: all other assays above

ON=C1CCCCC1
not listed: [8] | [10] | [18]
inactive: all other assays above

CC(=O)C1(C)CC2=C(CCCC2(C)C)CC1C (stereo not drawn)
active: [2] 152 µM | [6] 134 µM | [17] 100 µM | [18] 25.6 µM | [19] 100 µM | [10] 74.4 µM | [12] 162 µM | [13] 85.8 µM | [16] 73.3 µM
inactive: [1] | [3] | [4] | [5] | [7] | [9] | [11] | [14] | [15]

C=C(C)C1CC=C(C)C(=O)C1 (stereo not drawn)
active: [18] 33.4 µM
not listed: [14] | [17] | [19]
inactive: all other assays above

CC(=O)NCCO
not listed: [7] | [17]
inactive: all other assays above

CCCSc1ccc2nc(NC(=O)OC)[nH]c2c1
not listed: [16] | [18]
inactive: all other assays above

COCCOCCOCCO
active: [18] 33.4 µM
not listed: [10] | [19]
inactive: all other assays above

C=CC(=C)CCCC(C)(C)OC(C)=O
not listed: [17]
inactive: all other assays above

CCCCCCCCCCCCCCCC(=O)OC/C=C(C)/C=C/C=C(C)/C=C/C1=C(C)CCCC1(C)C
not listed: [8] | [18]
inactive: all other assays above

CC(CN=Cc1ccccc1O)N=Cc1ccccc1O (stereo not drawn)
active: [5] 72.3 µM | [8] 26.8 µM
not listed: [7] | [19]
inactive: all other assays above

COC(=O)Nc1ccc(Cl)c(Cl)c1
active: [1] 25.7 µM | [2] 30.7 µM | [8] 49.7 µM | [18] 100 µM | [16] 26.4 µM
not listed: [17]
inactive: all other assays above

COC(C)(C)CCO
not listed: [18]
inactive: all other assays above

N[C@@H](Cc1cc(I)c(Oc2cc(I)c(O)c(I)c2)c(I)c1)C(=O)O
active: [5] 18.9 µM | [8] 27.8 µM | [19] 22.1 µM | [13] 22.7 µM
not listed: [10] | [17] | [18]
inactive: all other assays above

C=CCN(CC=C)CC=C
not listed: [7] | [16]
inactive: all other assays above
